# From PubChem
# Shown are actives, neighbours in structure and some others; about 2.3% of the full set was active somewhere.
# CHO-K1 Ca ag: M1 agonist counterscreen hit in parental CHO-K1 cells | Fluo-8 calcium fluorescence; scaled to maximal ATP response, vehicle zero | activation, % at 3 µM | actives 0.48% (n = 360,000); in the data active = activation above about 15%;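 also: untransfected CHO-K1 host cells lacking M1 receptor as counterscreen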
# M1 PAM: human CHRM1 positive allosteric modulation; P11229; actives 0.088% (n = 360,000); activation, % at 3 µM; CHO-K1 hM1, Fluo-8 calcium fluorescence, ACh EC20; 0% = ACh EC20, 100% = maximal ACh; in the data active = activation above about 19%, passing the limit was not always enough
# Target sequence (P11229 whole entry, looked up): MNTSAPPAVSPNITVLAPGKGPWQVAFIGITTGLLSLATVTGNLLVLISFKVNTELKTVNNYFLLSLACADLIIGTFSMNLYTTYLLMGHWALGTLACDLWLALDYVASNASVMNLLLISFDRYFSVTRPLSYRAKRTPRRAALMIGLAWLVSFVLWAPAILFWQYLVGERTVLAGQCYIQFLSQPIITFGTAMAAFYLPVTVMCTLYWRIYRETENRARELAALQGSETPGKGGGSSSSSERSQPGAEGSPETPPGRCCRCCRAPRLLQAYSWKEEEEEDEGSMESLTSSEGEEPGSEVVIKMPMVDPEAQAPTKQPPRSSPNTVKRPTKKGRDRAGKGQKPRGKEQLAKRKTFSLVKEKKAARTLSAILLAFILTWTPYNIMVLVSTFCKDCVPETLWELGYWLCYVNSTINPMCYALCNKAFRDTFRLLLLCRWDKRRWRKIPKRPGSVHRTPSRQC
# CHRM1 agonist: activates human CHRM1 receptor. P11229. CHO-K1 hM1, Fluo-8 calcium fluorescence, agonist mode; 0% DMSO, 100% acetylcholine EC100. activation, % at 3 µM. actives 0.33% (n = 360,000);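 active = activation above the run's mean compound activation plus 3 SD, cut at about 16% in these data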;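 also: peak over basal fluorescence ratio within a 140 s kinetic read after compound addition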
# CHRM1 antagonist: human CHRM1 antagonism; inhibition, % at 3 µM; P11229; actives 1.3% (n = 360,000); CHO-K1 hM1, Fluo-8 calcium fluorescence, ACh EC80 antagonist;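 active = percent inhibition above its own plate's cutoff, namely the mean of that plate's compound wells plus 3 SD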;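 also: peak over basal fluorescence ratio during 140 s after agonist addition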
# CHO-K1 Ca antag: nonselective inhibitor or artifact in parental CHO-K1 cells; ATP-induced calcium, Fluo-8 fluorescence; inhibition, % at 3 µM; AID 602250; actives 0.6% (n = 360,000);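 active = inhibition above a per-plate cutoff, the plate's mean sample inhibition plus 3 SD, cut at about 24% in these data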
# CHO-K1 Ca PAM: counter-screen for M1 PAMs: effect in parental CHO-K1 cells | ATP EC20, Fluo-8 calcium fluorescence; 0% at ATP EC20, 100% at ATP max | activation, % at 3 µM | actives 0.02% (n = 360,000) | AID 602247;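 active = activation above the run cutoff, the mean activation of all test compounds plus 3 SD, cut at about 40% in these data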;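 also: peak over basal fluorescence ratio in a 140 s read after ATP addition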
# A number is an active result; – = inactive.
SMILES,CHO-K1 Ca ag,M1 PAM,CHRM1 agonist,CHRM1 antagonist,CHO-K1 Ca antag,CHO-K1 Ca PAM
O=C(COc1ccc(C(=O)c2ccccc2)cc1)Nc1cccnc1,19,–,–,–,–,–
CN(C)N1C(N)=C(C#N)C(c2cccs2)C2=C1CCCC2=O (stereo not given),–,–,–,–,–,–
COc1ccc(C2(c3ccc(OC)cc3)NC(=O)N(CC(=O)Nc3ccccc3)C2=O)cc1,15,–,–,–,–,–
N#CCCn1cc(/C=N/N=C2\NC(=O)C(CC(=O)O)S2)c(-c2ccc(F)cc2)n1 (stereo not given),–,–,–,–,–,–
Nc1ccc2c3c(cccc13)-c1ccccc1-2,35,–,37,42,38,–
Cc1ccc(C)c(SCC(=O)N(C)C2CCS(=O)(=O)C2)c1 (stereo not given),–,–,–,–,–,–
Cc1nc2ccccc2n1Cc1ccccc1Br,23,–,–,–,–,–
COc1ccc(CC(=O)NCC2CCCN(Cc3ccccc3OC)C2)cc1 (stereo not given),–,–,–,–,–,–
COc1cc(C2C=C(c3cccs3)Nc3ncnn32)cc(OC)c1OC (stereo not given),19.7,–,–,–,–,–
Cc1cc(C(=O)CCl)c(C)n1-c1c(C)n(C)n(-c2ccccc2)c1=O,–,–,–,–,–,–
COc1ccccc1CCNC(=O)C(=O)c1cn(CC(=O)N2CCCC2)c2ccccc12,–,–,–,–,–,–
CC(CC(=O)Nc1ccc(Cl)c(S(=O)(=O)N2CCOCC2)c1)c1ccccc1 (stereo not given),15,–,–,–,–,–
Cc1cc2c(Nc3cccc(O)c3)ncnc2s1,–,–,–,–,–,–
Cc1ccc(/C=C/C(=O)Nc2sc3c(c2C#N)CCCC3)o1,–,–,–,–,38,–
O=C(c1ccccc1)c1c2c(cc3sc4ccccc4[n+]13)-c1cccc3cccc-2c13,24,–,34,46,24,–
O=C1c2cccc3cccc(c23)C(=O)N1CC1CCN(CC(O)COc2ccc3ccccc3c2)CC1 (stereo not given),–,–,–,47.5,–,–
Cn1nc(C2CC2)cc1NC(=O)C1(C)CCN1C(=O)CCc1ccccc1 (stereo not given),–,–,–,–,–,–
O=C(CSc1nncn1-c1ccccc1)Nc1cc(F)ccc1F,–,–,–,–,–,–
O=C(NCCNC(=O)c1ccc(-c2cc(Cl)ccc2Cl)o1)c1cnccn1,–,–,–,–,–,–
CC(C)c1ccc(NC(=O)CCN2C(=O)[C@@H]3Cc4ccccc4CN3C2=O)cc1,–,–,–,–,–,–
Cc1cc(OCCN2CCC(Cc3ccccc3)CC2)ccc1[N+](=O)[O-],–,–,–,101,–,–
Cc1ccc(NC(=S)N2CC(C)OC(C)C2)cc1C (stereo not given),–,–,–,–,–,–
Cc1ccc2c(c1)NC(=O)[C@@]1(C)[C@@H](c3ccccc3)[C@H]3COc4ccccc4[C@@H]3N1C2=O,–,–,–,–,–,–
O=S(=O)(Nc1nc2ccccc2[nH]1)c1ccc(Cl)cc1,–,–,–,70,–,–
COc1ccc(CC(O)COS(N)(=O)=O)cc1 (stereo not given),–,–,–,–,–,–
SMILES,CHO-K1 Ca ag,M1 PAM,CHRM1 agonist,CHRM1 antagonist,CHO-K1 Ca antag,CHO-K1 Ca PAM
O=C1CN(CC(=O)NC2CCCc3ccccc32)CCN1 (stereo not given),–,–,–,–,–,–
O=S1(=O)NC(=NCC(c2ccco2)N2CCCCC2)c2ccccc21 (stereo not given),–,–,–,57,–,–
Cc1cc(C)c2c(=O)n(CC(=O)Nc3cccc(Cl)c3C)sc2n1,18.5,–,16.5,–,–,–
Cc1nn(-c2ccccn2)c2c1C(=O)CC(C)(C)C2Br (stereo not given),–,–,–,–,–,–
Fc1ccc(N2CCN(Cc3cn[nH]c3-c3ccccc3)CC2)cc1,–,–,–,–,–,–
CC(=O)c1ccc(NC(=S)NC(C)CCc2ccccc2)cc1 (stereo not given),15,–,–,–,–,–
COc1ccc(NC(=O)NNS(=O)(=O)c2ccc(OC)c(OC)c2)c(OC)c1,–,–,–,–,–,–
Cc1cc(OCC(=O)OCC(=O)NCc2ccco2)ccc1Cl,–,–,–,–,–,–
S=C(CN1CCCC1=S)NCCc1ccccc1,–,–,–,–,–,–
O=C(O)c1ccc(N(c2ccccc2)c2ccccc2)cc1,–,–,–,–,–,–
CC(C)COC(=O)NCCOC(=O)Nc1cccc(Cl)c1,–,–,–,25,24,–
COc1ccc(Br)c(Cn2c(C)c(C(=O)NCc3cccc([N+](=O)[O-])c3)sc2=O)c1,–,–,–,88.9,–,–
Cc1ccc(Cn2c(O)c(N=O)c3ccccc32)cc1,–,–,20,–,–,–
Cc1sc2ncnc(N3CCC(C(=O)NNC(=O)COc4ccc(Cl)cc4)CC3)c2c1C,–,–,–,–,–,–
O=C1c2ccccc2[C@@H]2C[C@@H](O)[C@H](Nc3cccc4ccccc34)CCN12,–,–,–,25,–,–
CN(CCOC(=O)C1c2ccccc2Oc2ccccc21)C(C)(C)C,–,–,–,98,–,–
O=S(=O)(c1cccc(Br)c1)N1CCN(c2ncnc3scc(-c4ccccc4)c23)CC1,–,–,–,–,–,–
O=C(NCc1nc2ccccc2[nH]1)c1ccc(Cl)c(S(=O)(=O)N2CCCC2)c1,–,–,–,–,–,–
Cc1sc2ncnc(N3CCN(CCOc4ccc(Cl)cc4)CC3)c2c1C,–,–,–,43,–,–
CCc1ccc(CCC(=O)Nc2sc3c(c2C#N)CCCC3)o1,–,–,–,–,–,–
COc1ccc(NCc2cccnc2)cc1,–,–,–,–,–,–
CC(=O)Nc1ccc(CN(C)CC2CCCN(CCc3cccc(C(F)(F)F)c3)C2)cc1 (stereo not given),–,–,–,52.0,–,–
CCc1cccc(OCC(=O)Nc2ccc(C)c(S(=O)(=O)N3CCCCCC3)c2)c1,–,–,–,45.8,–,–
O=Nc1c(O)n(Cc2ccc(Cl)cc2)c2ccccc12,–,22,18,–,–,–
Cc1c(NC(=O)C(C)OC(=O)Cc2ccc(F)cc2)c(=O)n(-c2ccccc2)n1C (stereo not given),–,–,–,38,25,–
